Consider one sequence from publication PMC7862700, “An all-to-all approach to the identification of sequence-specific readers for epigenetic DNA modifications on cytosine”.

Holding throughout (test): DAPPL (digital affinity profiling via proximity ligation, sequencing); 10 mM Tris-HCl pH 7.5, 50 mM NaCl, 1 mM DTT, 4% glycerol, room temperature, 30 min; GST-TFs on glutathione beads, 16-mer random dsDNA library, 0.1% formaldehyde crosslink after washing; high values mean tight binding
One experiment addresses T1, FEV (Homo sapiens, UniProt Q99581 1-238).
T1 sequence: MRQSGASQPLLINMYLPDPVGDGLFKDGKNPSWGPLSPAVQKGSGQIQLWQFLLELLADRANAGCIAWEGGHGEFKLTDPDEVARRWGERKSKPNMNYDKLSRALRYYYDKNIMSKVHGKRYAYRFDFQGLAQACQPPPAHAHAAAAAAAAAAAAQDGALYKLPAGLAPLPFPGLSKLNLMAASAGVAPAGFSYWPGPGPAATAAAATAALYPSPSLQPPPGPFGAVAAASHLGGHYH
The conditions noted are these: protein: recombinant; tags: N-terminal GST; dsDNA, one strand shown. The method, boiled down: (§1)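 Sequencing on an Illumina NextSeq500 followed washing, crosslinking with 0.1% formaldehyde, proximity ligation (BsaI/T4 ligase, 1 h, 37 °C) and PCR amplification of pools that had been incubated for 30 min at room temperature with 200 nmole of a random double-stranded 16-mer DNA library in Tris/NaCl/DTT/glycerol buffer. Each pool held DNA-barcoded human transcription factors, expressed in yeast as GST fusions and captured on glutathione beads, plus a tag-only sample. Binding signal is a hexamer's read frequency for a factor divided by its frequency in the tag-only sample.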

The target in the next experiment is ETV5 (Homo sapiens, UniProt P41161 1-510). The note with it: protein: recombinant; tags: N-terminal GST; dsDNA, one strand shown. In outline:
as §1

A further experiment concerns the target HSF1 (Homo sapiens, UniProt Q00613 1-529). The conditions noted are these: protein: recombinant; tags: N-terminal GST; chain copies: 3; dsDNA, one strand shown. In outline:
as §1

In the next experiment the target is T2, SPIC (Homo sapiens, UniProt Q8N5J4 1-248).
T2 sequence: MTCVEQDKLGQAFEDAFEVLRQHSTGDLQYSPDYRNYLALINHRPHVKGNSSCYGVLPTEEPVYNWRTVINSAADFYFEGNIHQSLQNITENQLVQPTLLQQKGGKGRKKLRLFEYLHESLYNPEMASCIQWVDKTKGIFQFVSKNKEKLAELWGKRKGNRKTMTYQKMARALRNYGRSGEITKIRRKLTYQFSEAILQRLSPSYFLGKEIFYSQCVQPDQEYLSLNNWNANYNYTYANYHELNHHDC
The conditions noted are these: protein: recombinant; tags: N-terminal GST; dsDNA, one strand shown. In outline:
as §1

Another experiment has as its target ELF4 (Homo sapiens, UniProt Q99607 1-663). The note with it: protein: recombinant; tags: N-terminal GST; dsDNA, one strand shown. In outline:
as §1

For the next experiment, the target named is T3, ELK4 (Homo sapiens, UniProt P28324-2 1-405).
T3 sequence: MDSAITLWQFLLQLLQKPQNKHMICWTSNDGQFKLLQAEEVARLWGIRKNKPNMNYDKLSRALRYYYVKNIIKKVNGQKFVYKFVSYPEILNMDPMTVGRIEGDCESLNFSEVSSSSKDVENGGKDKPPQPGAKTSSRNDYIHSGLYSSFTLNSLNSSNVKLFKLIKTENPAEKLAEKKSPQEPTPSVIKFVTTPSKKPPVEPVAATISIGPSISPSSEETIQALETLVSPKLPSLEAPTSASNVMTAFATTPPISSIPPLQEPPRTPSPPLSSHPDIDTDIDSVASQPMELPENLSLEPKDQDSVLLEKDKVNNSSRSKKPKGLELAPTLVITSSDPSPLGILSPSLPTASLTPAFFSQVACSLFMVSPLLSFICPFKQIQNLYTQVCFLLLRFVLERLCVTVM
The note with it: protein: recombinant; tags: N-terminal GST; dsDNA, one strand shown. The method, boiled down:
as §1

The next experiment addresses T4, ETV2 (Homo sapiens, UniProt O00321 1-342).
T4 sequence: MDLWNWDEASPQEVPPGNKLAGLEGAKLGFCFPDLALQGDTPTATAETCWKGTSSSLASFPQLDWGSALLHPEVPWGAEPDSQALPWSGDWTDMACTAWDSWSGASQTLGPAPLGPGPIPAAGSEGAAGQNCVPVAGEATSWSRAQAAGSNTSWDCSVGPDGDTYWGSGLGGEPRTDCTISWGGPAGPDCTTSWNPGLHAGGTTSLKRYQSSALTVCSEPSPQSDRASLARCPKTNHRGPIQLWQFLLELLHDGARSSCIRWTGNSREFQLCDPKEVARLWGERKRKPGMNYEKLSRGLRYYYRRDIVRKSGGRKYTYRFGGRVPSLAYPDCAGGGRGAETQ
The conditions noted are these: protein: recombinant; tags: N-terminal GST; dsDNA, one strand shown. In outline: as §1

The target in a further experiment is T5, ELF3 (Homo sapiens, UniProt P78545 1-371).
T5 sequence: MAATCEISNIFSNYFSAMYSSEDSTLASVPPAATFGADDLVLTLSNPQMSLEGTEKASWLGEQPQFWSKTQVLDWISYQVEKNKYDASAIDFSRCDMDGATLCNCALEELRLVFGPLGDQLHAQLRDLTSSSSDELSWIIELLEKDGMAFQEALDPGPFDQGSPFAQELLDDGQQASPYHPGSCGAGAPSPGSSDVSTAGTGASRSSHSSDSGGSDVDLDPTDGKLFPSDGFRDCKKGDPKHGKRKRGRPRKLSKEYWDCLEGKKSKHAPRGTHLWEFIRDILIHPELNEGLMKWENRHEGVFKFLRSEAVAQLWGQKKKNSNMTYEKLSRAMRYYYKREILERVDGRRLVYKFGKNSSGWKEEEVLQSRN
The note with it: protein: recombinant; tags: N-terminal GST; dsDNA, one strand shown. In outline:
as §1

Another experiment has as its target CRX (Homo sapiens, UniProt O43186 1-299). The conditions noted are these: protein: recombinant; tags: N-terminal GST; dsDNA, one strand shown. The method, boiled down:
as §1

Another experiment concerns the target ETV1 (Homo sapiens, UniProt P50549 1-477). The conditions noted are these: protein: recombinant; tags: N-terminal GST; dsDNA, one strand shown. In outline:
as §1

For the next experiment, the target named is T6, ERF (Homo sapiens, UniProt P50548 1-548).
T6 sequence: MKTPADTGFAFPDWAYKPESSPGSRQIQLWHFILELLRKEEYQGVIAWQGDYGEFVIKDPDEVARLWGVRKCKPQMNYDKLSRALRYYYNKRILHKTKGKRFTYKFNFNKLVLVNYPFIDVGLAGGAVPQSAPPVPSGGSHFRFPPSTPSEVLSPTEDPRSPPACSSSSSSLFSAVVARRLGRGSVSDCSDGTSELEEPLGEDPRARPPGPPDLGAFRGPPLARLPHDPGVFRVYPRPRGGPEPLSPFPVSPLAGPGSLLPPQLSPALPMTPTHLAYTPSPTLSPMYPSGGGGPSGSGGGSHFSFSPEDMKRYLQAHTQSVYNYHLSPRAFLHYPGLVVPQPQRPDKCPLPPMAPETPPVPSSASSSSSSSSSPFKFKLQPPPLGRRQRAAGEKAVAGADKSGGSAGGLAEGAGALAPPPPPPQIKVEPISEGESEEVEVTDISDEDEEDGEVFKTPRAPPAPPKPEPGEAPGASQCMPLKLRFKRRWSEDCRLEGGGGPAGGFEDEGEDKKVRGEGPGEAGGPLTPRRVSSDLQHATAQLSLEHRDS
The note with it: protein: recombinant; tags: N-terminal GST; dsDNA, one strand shown. The method, boiled down:
as §1

For another experiment, the target named is T7, ETV3L (Homo sapiens, UniProt Q6ZN32 1-361).
T7 sequence: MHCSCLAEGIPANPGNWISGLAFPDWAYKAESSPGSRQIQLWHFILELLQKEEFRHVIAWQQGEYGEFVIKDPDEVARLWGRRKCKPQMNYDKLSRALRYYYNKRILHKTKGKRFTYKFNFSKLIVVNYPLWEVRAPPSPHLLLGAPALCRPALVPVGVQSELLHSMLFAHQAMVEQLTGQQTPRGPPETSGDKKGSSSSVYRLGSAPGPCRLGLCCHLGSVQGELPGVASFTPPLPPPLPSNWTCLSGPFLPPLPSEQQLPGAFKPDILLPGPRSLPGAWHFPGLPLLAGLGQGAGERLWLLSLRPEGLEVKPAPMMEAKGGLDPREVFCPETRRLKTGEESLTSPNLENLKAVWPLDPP
The conditions noted are these: protein: recombinant; tags: N-terminal GST; dsDNA, one strand shown. In outline:
as §1

The target of the next experiment is T8, ETS2 (Homo sapiens, UniProt P15036 1-469).
T8 sequence: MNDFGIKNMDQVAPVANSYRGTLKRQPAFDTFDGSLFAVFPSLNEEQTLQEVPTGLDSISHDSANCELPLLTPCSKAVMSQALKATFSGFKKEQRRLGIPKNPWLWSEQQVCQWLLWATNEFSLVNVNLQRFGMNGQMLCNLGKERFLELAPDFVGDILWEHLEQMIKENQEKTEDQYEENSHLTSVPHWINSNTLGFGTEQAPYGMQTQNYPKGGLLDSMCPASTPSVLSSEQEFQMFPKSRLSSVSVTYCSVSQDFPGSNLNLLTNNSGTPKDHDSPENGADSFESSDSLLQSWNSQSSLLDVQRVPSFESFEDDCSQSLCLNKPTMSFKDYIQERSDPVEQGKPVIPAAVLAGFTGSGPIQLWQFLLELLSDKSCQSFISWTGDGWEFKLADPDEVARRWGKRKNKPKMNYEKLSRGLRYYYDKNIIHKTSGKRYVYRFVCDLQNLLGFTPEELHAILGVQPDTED
The conditions noted are these: protein: recombinant; tags: N-terminal GST; dsDNA, one strand shown. In outline:
as §1

In another experiment the target is T9, SPDEF (Homo sapiens, UniProt O95238 1-335).
T9 sequence: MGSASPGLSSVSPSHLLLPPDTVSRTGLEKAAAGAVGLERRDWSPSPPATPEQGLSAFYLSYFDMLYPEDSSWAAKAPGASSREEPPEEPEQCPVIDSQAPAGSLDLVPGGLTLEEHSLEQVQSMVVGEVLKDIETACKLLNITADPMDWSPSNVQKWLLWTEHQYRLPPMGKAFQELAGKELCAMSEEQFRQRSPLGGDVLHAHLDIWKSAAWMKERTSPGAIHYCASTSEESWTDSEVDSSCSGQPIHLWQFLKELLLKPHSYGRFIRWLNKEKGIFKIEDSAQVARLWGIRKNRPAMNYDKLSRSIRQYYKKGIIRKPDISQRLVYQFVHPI
The conditions noted are these: protein: recombinant; tags: N-terminal GST; dsDNA, one strand shown. In outline: as §1

Another experiment addresses T10, ETV7 (Homo sapiens, UniProt Q9Y603 1-341).
T10 sequence: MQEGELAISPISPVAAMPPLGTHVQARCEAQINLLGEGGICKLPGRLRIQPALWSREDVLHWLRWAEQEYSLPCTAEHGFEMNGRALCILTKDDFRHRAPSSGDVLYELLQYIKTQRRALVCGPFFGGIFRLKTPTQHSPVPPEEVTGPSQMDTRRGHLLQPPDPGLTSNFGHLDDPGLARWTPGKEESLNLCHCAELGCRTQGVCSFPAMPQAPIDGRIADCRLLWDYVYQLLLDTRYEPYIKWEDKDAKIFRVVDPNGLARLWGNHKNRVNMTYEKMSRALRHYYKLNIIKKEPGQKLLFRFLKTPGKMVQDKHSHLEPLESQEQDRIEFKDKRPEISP
The note with it: protein: recombinant; tags: N-terminal GST; dsDNA, one strand shown. The method, boiled down:
as §1

Another experiment has as its target T11, ELF5 (Homo sapiens, UniProt Q9UKW6-2 1-255).
T11 sequence: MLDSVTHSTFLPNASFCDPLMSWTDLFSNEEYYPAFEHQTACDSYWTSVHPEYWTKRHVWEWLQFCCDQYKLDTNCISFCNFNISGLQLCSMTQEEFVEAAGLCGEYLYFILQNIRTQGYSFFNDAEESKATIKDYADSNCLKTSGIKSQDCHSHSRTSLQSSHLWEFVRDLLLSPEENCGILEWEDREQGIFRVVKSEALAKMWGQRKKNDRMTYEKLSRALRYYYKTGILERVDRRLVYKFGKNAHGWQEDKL
The note with it: protein: recombinant; tags: N-terminal GST; dsDNA, one strand shown. In outline: as §1

A further experiment concerns the target T12, ETV3 (Homo sapiens, UniProt P41162-2 1-143).
T12 sequence: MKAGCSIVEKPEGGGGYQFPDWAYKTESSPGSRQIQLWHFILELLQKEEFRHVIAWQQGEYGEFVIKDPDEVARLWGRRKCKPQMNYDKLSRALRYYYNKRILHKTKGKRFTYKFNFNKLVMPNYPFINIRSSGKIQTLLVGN
The conditions noted are these: protein: recombinant; tags: N-terminal GST; dsDNA, one strand shown. The method, boiled down:
as §1

In another experiment the target is ETV6 (Homo sapiens, UniProt P41212 1-452). The conditions noted are these: protein: recombinant; tags: N-terminal GST; dsDNA, one strand shown. In outline: as §1
Sequence of ETV6 (P41212 whole entry): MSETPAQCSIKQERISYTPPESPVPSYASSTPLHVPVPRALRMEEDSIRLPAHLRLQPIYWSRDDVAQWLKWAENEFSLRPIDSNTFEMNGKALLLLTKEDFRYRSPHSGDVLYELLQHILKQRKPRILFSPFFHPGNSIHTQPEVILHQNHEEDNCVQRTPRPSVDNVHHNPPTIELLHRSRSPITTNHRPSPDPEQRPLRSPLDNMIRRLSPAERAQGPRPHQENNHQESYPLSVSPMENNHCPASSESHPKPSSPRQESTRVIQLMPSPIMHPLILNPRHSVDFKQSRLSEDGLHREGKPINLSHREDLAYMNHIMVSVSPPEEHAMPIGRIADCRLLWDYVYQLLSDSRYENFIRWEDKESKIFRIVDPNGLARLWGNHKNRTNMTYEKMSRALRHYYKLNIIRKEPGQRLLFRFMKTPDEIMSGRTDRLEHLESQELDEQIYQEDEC

Sequence of ETV1 (P50549 whole entry): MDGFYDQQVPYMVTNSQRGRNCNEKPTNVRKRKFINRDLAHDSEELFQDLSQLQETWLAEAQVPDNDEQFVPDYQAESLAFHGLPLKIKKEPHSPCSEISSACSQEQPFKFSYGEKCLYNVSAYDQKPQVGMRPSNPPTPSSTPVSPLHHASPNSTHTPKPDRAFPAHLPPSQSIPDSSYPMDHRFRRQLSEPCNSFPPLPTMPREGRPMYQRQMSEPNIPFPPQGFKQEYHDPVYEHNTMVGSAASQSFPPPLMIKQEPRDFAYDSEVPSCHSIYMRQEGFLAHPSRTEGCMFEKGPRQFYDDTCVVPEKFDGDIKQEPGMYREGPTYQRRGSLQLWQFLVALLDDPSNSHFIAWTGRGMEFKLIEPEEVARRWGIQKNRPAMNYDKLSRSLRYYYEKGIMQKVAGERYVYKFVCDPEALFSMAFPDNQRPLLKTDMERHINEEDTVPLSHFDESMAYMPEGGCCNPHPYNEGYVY
Sequence of CRX (O43186 whole entry): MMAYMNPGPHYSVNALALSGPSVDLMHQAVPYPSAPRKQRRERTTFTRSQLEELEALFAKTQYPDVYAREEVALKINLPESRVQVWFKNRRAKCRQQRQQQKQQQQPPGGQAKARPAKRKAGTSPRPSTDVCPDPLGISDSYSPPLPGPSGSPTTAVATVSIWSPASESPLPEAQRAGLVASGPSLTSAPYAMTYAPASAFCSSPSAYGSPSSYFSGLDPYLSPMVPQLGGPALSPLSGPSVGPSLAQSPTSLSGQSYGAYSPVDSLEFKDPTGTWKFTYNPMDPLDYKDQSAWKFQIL
Sequence of ETV5 (P41161 whole entry): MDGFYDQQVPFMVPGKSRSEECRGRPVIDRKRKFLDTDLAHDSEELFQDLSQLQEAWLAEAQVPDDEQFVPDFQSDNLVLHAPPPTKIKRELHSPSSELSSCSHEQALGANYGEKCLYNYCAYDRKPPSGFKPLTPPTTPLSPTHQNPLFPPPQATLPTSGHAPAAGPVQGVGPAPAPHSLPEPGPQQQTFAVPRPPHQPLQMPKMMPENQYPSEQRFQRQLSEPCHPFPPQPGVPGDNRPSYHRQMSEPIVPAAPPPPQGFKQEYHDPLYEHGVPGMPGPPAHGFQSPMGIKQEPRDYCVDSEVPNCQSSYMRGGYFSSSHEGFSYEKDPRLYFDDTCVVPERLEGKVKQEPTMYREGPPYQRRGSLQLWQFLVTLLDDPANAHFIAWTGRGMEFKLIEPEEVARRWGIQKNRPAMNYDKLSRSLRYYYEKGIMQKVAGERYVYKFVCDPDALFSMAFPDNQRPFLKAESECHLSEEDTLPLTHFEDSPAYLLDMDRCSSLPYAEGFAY
Sequence of ELF4 (Q99607 whole entry): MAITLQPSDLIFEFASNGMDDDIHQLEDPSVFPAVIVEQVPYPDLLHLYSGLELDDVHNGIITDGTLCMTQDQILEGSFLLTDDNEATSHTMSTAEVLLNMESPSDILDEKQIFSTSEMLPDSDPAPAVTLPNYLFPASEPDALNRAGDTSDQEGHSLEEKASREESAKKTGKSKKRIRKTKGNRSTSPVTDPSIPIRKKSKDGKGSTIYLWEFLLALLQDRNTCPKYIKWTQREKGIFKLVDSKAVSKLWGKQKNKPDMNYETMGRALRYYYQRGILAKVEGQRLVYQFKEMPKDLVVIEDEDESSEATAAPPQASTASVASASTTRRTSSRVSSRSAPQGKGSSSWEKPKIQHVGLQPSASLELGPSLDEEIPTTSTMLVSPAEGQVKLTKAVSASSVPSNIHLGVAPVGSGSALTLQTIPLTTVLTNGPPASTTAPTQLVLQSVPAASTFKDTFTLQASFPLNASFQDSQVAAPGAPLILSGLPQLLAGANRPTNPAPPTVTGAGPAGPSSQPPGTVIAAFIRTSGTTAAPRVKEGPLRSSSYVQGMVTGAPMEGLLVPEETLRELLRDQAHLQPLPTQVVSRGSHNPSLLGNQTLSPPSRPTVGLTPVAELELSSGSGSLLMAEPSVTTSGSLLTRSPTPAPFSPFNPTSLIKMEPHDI
Sequence of HSF1 (Q00613 whole entry): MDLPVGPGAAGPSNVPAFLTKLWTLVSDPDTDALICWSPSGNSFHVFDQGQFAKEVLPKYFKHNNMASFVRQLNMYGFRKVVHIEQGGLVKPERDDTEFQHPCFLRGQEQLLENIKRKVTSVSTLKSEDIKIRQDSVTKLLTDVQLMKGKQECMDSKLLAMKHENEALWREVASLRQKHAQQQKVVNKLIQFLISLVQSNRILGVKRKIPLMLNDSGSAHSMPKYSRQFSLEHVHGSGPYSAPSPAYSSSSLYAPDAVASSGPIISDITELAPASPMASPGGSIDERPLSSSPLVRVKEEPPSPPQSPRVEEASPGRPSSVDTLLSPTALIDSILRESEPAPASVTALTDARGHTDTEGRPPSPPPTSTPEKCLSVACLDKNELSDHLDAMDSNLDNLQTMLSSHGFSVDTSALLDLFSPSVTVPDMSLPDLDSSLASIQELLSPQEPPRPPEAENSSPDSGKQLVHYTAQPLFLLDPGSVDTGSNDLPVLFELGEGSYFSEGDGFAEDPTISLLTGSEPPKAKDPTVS

As for TATATT, the binding signal was 1.39 fold enrichment (6-mer frequency, TF over GST control) with FEV; 1.43 fold enrichment (6-mer frequency, TF over GST control) with ETV5; 1.58 fold enrichment (6-mer frequency, TF over GST control) with HSF1; 1.56 fold enrichment (6-mer frequency, TF over GST control) with SPIC; 1.32 fold enrichment (6-mer frequency, TF over GST control) with ELF4; 1.65 fold enrichment (6-mer frequency, TF over GST control) with ELK4. The binding signal with ETV2 was 1.41 fold enrichment (6-mer frequency, TF over GST control); with ELF3, 1.58 fold enrichment (6-mer frequency, TF over GST control); in the experiment with CRX, 1.93 fold enrichment (6-mer frequency, TF over GST control); in the experiment with ETV1, 1.44 fold enrichment (6-mer frequency, TF over GST control); with ERF it was 1.43 fold enrichment (6-mer frequency, TF over GST control); in the experiment with ETV3L it was 1.5 fold enrichment (6-mer frequency, TF over GST control). The binding signal with ETS2 is 1.31 fold enrichment (6-mer frequency, TF over GST control); with SPDEF it was 1.32 fold enrichment (6-mer frequency, TF over GST control); with ETV7, 1.4 fold enrichment (6-mer frequency, TF over GST control); with ELF5, 1.35 fold enrichment (6-mer frequency, TF over GST control); in the experiment with ETV3, 1.44 fold enrichment (6-mer frequency, TF over GST control); in the experiment with ETV6, 1.37 fold enrichment (6-mer frequency, TF over GST control).
